Measurements: PubChem BioAssay (EPA / NIEHS)
Calls of active or inactive are those of the source. How the source made its calls: active means hit-call score of the fitted dose curve at least 0.9, where 1 is the maximum; inactive means score below 0.9.

Key:
Details in all cases: mRNA level, 48 h; actives raise or lower the signal
[1] = read-out: MicroRNA 122 (MIR122), gene 406906; assay: LTEA_HepaRG_MIR122: Life Technologies and Expression Analysis (LTEA) Assay for MicroRNA 122 (MIR122) using HepaRG (AID 2283516); further: the transcript read is the microRNA miR-122
Summary of the method: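 Differentiated human HepaRG cells in serum-free induction medium exposed 48 h to 8 half-log concentrations from 100 uM in 0.5% DMSO, duplicate. MIR122 quantified by Fluidigm TaqMan qRT-PCR, normalised to ACTB, GAPDH, POLR2A; fold change fitted bidirectionally versus DMSO.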

[2] = read-out: matrix metalloproteinase-10 (MMP10), MMP10 (gene 4319); assay: LTEA_HepaRG_MMP10: Life Technologies and Expression Analysis (LTEA) Assay for matrix metalloproteinase-10 (MMP10) using HepaRG (AID 2283517)
Summary of the method: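 HepaRG, collagen I, ~100,000 cells/well; serum-free induction medium; 48 h exposure, duplicate, 8-pt half-log to 100 uM, 0.5% DMSO. Readout: TaqMan qRT-PCR, normalized to ACTB/GAPDH/POLR2A; bidirectional fit vs DMSO.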

MYC, MYC (gene 4609) = assay: LTEA_HepaRG_MYC: Life Technologies and Expression Analysis (LTEA) Assay for MYC using HepaRG (AID 2283518)
Summary of the method: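 Expression changes were scored by TaqMan qRT-PCR with ACTB, GAPDH and POLR2A normalization. Cultures in serum-free induction medium received duplicate 8-point concentration series, highest 100 uM, for 48 h; DMSO (0.5%) served as baseline.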

[3] = read-out: matrix metalloproteinase-3 (MMP3), MMP3 (gene 4314); assay: LTEA_HepaRG_MMP3: Life Technologies and Expression Analysis (LTEA) Assay for matrix metalloproteinase-3 (MMP3) using HepaRG (AID 2283519)
Summary of the method: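 Differentiated human HepaRG cells, plated 48 h on collagen I, were exposed in duplicate for 48 h in serum-free induction medium to eight half-log concentrations up to 100 uM in 0.5% DMSO. MMP3 mRNA was quantified by TaqMan qRT-PCR, normalised to ACTB, GAPDH and POLR2A.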

[4] = read-out: Paternally Expressed 10 (PEG10), PEG10 (gene 23089); assay: LTEA_HepaRG_PEG10: Life Technologies and Expression Analysis (LTEA) Assay for Paternally Expressed 10 (PEG10) using HepaRG (AID 2283520)
Summary of the method: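 Differentiated HepaRG cells exposed 48 h in serum-free induction medium to eight half-log concentrations topping at 100 uM, 0.5% DMSO, in duplicate. PEG10 mRNA quantified by TaqMan qRT-PCR, normalized to ACTB, GAPDH and POLR2A; bidirectional fit versus DMSO.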

[5] = read-out: Nuclear factor NF-kappa-B p105 subunit (Homo sapiens) (UniProt P19838); assay: LTEA_HepaRG_NFKB1: Life Technologies and Expression Analysis (LTEA) Assay for Nuclear Factor Kappa B Subunit 1 (NFKB1) using HepaRG (AID 2283521);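 further: TaqMan qRT-PCR transcript normalised to ACTB GAPDH and POLR2A housekeeping genes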
Summary of the method: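 Differentiated human HepaRG cells were exposed for 48 h in serum-free induction medium to eight concentrations (top 100 uM, half-log steps, 0.5% DMSO), in duplicate. NFKB1 mRNA was measured by TaqMan qRT-PCR, normalized to ACTB/GAPDH/POLR2A, and fitted bidirectionally against DMSO.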

[6] = read-out: Protein phosphatase 2A (PPP2R4), PTPA (gene 5524); assay: LTEA_HepaRG_PPP2R4: Life Technologies and Expression Analysis (LTEA) Assay for Protein phosphatase 2A (PPP2R4) using HepaRG (AID 2283522)
Summary of the method: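 Differentiated human HepaRG cells in serum-free induction medium were exposed 48 h to 8 concentrations (top 100 µM, half-log steps, duplicate) in 0.5% DMSO. PPP2R4 mRNA was measured by TaqMan qRT-PCR, normalised to ACTB, GAPDH and POLR2A, and fitted bidirectionally versus DMSO.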

[7] = read-out: Phosphatase and tensin (PTEN), PTEN (gene 5728); assay: LTEA_HepaRG_PTEN: Life Technologies and Expression Analysis (LTEA) Assay for Phosphatase and tensin (PTEN) using HepaRG (AID 2283523)
Summary of the method: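 Differentiated human HepaRG cells, plated 48 h then switched to serum-free induction medium, were exposed in duplicate for 48 h to eight half-log concentrations up to 100 uM in 0.5% DMSO. PTEN mRNA measured by TaqMan qRT-PCR, normalized to ACTB/GAPDH/POLR2A, bidirectional fit versus DMSO.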

[8] = read-out: solute carrier (SLC22A1), SLC22A1 (gene 6580); assay: LTEA_HepaRG_SLC22A1: Life Technologies and Expression Analysis (LTEA) Assay for solute carrier (SLC22A1) using HepaRG (AID 2283524)
Summary of the method: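 Human HepaRG cells were plated 48 h, switched to serum-free induction medium, then exposed in duplicate for 48 h to 8-point half-log series from 100 uM in 0.5% DMSO. SLC22A1 mRNA measured by qRT-PCR, normalized to ACTB/GAPDH/POLR2A, fitted bidirectionally versus DMSO.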

[9] = read-out: Pyruvate Dehydrogenase Kinase 4 (PDK4), PDK4 (gene 5166); assay: LTEA_HepaRG_PDK4: Life Technologies and Expression Analysis (LTEA) Assay for Pyruvate Dehydrogenase Kinase 4 (PDK4) using HepaRG (AID 2283525)
Summary of the method: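 Differentiated human HepaRG cells, pre-cultured 48 h, were exposed in duplicate for 48 h in serum-free induction medium to eight half-log concentrations up to 100 uM in 0.5% DMSO. PDK4 mRNA was quantified by qRT-PCR, normalized to ACTB, GAPDH and POLR2A, bidirectional fitting versus DMSO.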

[10] = read-out: Nuclear factor erythroid 2-related factor 2 (Homo sapiens) (UniProt Q16236); assay: LTEA_HepaRG_NFE2L2: Life Technologies and Expression Analysis (LTEA) Assay for Nuclear factor erythroid 2-related factor 2 (NFE2L2) Transcription Factor using HepaRG (AID 2283527);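 further: TaqMan qRT-PCR transcript level normalised to ACTB GAPDH and POLR2A housekeeping genes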
Summary of the method: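 Differentiated human HepaRG cells in serum-free induction medium were exposed for 48 h to eight concentrations (top 100 uM, half-log dilutions, 0.5% DMSO), in duplicate. NFE2L2 mRNA was quantified by TaqMan qRT-PCR, normalized to ACTB, GAPDH and POLR2A, with bidirectional fitting versus DMSO.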

[11] = read-out: succinate dehydrogenase complex iron sulfur subunit B (SDHB), SDHB (gene 6390); assay: LTEA_HepaRG_SDHB: Life Technologies and Expression Analysis (LTEA) Assay for succinate dehydrogenase complex iron sulfur subunit B (SDHB) using HepaRG (AID 2283528)
Summary of the method: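 HepaRG, 48 h exposure, 8-pt half-log series from 100 uM in 0.5% DMSO, duplicates. Readout: SDHB mRNA by Fluidigm qRT-PCR vs housekeeping genes; bidirectional fit relative to DMSO.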

[12] = read-out: Signal transducer and activator of transcription 3 (Homo sapiens) (UniProt P40763); assay: LTEA_HepaRG_STAT3: Life Technologies and Expression Analysis (LTEA) Assay for Signal transducer and activator of transcription (STAT3) using HepaRG (AID 2283529)
Summary of the method: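 Differentiated human HepaRG cells in serum-free induction medium were exposed in duplicate for 48 h to eight half-log concentrations up to 100 uM in 0.5% DMSO. STAT3 mRNA was quantified by TaqMan qRT-PCR, normalized to ACTB, GAPDH and POLR2A, and fitted bidirectionally against DMSO.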

[13] = read-out: solute carrier (SLCO1B1), SLCO1B1 (gene 10599); assay: LTEA_HepaRG_SLCO1B1: Life Technologies and Expression Analysis (LTEA) Assay for solute carrier (SLCO1B1) using HepaRG (AID 2283530)
Summary of the method: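 Human HepaRG cultures treated for 48 h with an eight-concentration half-log series topping at 100 uM; SLCO1B1 measured by qRT-PCR and fitted bidirectionally relative to DMSO.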

[14] = read-out: sulfotransferase 2A1 (SULT2A1), SULT2A1 (gene 6822); assay: LTEA_HepaRG_SULT2A1: Life Technologies and Expression Analysis (LTEA) Assay for sulfotransferase 2A1 (SULT2A1) using HepaRG (AID 2283531)
Summary of the method: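 Gene-expression endpoint in a human liver cell line: SULT2A1 mRNA change after 48 h chemical treatment, curves fitted in both directions relative to 0.5% DMSO vehicle. Concentrations spanned eight half-log steps from 100 uM.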

[15] = read-out: Transforming Growth Factor (TGFA), TGFA (gene 7039); assay: LTEA_HepaRG_TGFA: Life Technologies and Expression Analysis (LTEA) Assay for Transforming Growth Factor (TGFA) using HepaRG (AID 2283532)
Summary of the method: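 Differentiated human HepaRG cells, plated 48 h then switched to serum-free induction medium, were exposed in duplicate for 48 h to 8-point half-log series from 100 uM in 0.5% DMSO. TGFA mRNA measured by qRT-PCR, normalized to ACTB/GAPDH/POLR2A, bidirectional fit versus DMSO.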

[16] = read-out: Transforming Growth Factor (TGFB1), TGFB1 (gene 7040); assay: LTEA_HepaRG_TGFB1: Life Technologies and Expression Analysis (LTEA) Assay for Transforming Growth Factor (TGFB1) Transporter using HepaRG (AID 2283533)
Summary of the method: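 Eight-point concentration-response (max 100 uM, half-log) in HepaRG under serum-free induction conditions, 48 h. TGFB1 mRNA by qRT-PCR, housekeeping-normalized.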

TIMP1, TIMP1 (gene 7076) = assay: LTEA_HepaRG_TIMP1: Life Technologies and Expression Analysis (LTEA) Assay for TIMP1 using HepaRG (AID 2283534);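 further: TaqMan qRT-PCR signal normalized to ACTB GAPDH and POLR2A housekeeping genes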
Summary of the method: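 TIMP1 induction or repression in HepaRG cells after 48 h chemical exposure (eight concentrations, highest 100 uM), assessed by normalized qRT-PCR with bidirectional fitting to DMSO controls.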

[17] = read-out: Tumor necrosis factor receptor 1 (TNFRSF1A), TNFRSF1A (gene 7132); assay: LTEA_HepaRG_TNFRSF1A: Life Technologies and Expression Analysis (LTEA) Assay for Tumor necrosis factor receptor 1 (TNFRSF1A) using HepaRG (AID 2283535)
Summary of the method: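 Assay uses 48 h chemical treatment of differentiated HepaRG monolayers, tested in duplicate at eight concentrations from 100 uM downward in 0.5% DMSO. mRNA is normalized to ACTB, GAPDH and POLR2A, with induction or suppression fitted relative to vehicle.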

Measured: outcome

Sequence of Nuclear factor NF-kappa-B p105 subunit (Homo sapiens) (P19838 whole entry, looked up): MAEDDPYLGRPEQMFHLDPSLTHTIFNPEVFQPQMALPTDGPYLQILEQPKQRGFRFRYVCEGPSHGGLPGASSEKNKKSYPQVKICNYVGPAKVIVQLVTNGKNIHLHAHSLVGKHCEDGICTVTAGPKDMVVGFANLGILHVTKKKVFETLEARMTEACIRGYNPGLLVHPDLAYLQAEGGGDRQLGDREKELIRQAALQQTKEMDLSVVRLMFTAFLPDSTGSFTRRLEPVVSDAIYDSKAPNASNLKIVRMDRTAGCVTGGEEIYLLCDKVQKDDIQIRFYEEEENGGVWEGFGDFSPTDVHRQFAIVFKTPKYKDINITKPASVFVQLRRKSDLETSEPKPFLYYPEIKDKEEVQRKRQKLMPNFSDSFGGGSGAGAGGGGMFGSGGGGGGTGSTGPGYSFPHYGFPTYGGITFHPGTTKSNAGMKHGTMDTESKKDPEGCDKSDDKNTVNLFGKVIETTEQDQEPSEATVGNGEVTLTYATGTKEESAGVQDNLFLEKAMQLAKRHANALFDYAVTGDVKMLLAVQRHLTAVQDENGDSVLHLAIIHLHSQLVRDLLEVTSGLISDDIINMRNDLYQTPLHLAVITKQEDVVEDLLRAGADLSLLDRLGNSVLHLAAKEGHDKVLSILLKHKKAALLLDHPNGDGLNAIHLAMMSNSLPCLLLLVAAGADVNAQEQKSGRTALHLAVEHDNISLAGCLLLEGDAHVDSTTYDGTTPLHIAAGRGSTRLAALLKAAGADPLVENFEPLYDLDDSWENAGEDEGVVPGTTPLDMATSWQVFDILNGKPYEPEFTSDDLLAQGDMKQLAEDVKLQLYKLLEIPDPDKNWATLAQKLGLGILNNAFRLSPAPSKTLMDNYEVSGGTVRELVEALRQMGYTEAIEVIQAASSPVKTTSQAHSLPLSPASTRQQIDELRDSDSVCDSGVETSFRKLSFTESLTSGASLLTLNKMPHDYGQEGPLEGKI
Sequence of Signal transducer and activator of transcription 3 (Homo sapiens) (P40763 whole entry, looked up): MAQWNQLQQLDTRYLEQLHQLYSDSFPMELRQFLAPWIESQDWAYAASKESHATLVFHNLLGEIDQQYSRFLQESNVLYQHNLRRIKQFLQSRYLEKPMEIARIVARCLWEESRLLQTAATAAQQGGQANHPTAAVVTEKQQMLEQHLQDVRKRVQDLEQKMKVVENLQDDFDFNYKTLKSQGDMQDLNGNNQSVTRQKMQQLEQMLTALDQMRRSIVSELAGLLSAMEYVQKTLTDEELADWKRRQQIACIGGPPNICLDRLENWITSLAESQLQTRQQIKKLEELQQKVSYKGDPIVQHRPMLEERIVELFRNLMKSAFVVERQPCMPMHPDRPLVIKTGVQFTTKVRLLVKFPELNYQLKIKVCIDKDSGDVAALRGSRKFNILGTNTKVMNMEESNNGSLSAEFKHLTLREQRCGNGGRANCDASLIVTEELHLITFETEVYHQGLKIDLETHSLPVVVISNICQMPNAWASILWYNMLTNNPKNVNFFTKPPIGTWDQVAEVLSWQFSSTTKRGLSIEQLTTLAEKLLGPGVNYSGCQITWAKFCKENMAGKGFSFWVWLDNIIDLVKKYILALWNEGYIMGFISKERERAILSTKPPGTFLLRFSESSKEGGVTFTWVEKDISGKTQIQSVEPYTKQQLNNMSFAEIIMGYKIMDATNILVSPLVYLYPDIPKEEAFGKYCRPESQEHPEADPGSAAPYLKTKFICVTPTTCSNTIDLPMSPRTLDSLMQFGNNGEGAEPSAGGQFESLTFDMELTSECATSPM
Sequence of Nuclear factor erythroid 2-related factor 2 (Homo sapiens) (Q16236 whole entry, looked up): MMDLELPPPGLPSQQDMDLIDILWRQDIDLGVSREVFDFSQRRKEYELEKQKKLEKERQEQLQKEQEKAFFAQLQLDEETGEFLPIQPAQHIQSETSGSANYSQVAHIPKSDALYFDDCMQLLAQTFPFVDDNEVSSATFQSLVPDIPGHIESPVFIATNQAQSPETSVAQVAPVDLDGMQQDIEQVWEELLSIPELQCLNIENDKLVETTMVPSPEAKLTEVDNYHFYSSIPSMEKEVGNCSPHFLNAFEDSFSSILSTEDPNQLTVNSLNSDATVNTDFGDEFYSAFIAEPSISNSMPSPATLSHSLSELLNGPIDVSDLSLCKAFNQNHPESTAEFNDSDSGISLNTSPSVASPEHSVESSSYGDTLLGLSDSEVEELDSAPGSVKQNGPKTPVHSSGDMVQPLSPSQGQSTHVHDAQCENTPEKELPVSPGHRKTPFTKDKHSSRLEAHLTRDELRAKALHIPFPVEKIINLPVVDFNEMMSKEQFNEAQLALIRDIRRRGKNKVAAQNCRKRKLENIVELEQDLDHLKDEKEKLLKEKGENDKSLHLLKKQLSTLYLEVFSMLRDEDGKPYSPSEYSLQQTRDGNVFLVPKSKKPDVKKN

Cn1cnc2c1c(=O)[nH]c(=O)n2C
inactive: [1] | [2] | MYC, MYC (gene 4609) | [3] | [4] | [5] | [6] | [7] | [8] | [9] | [10] | [11] | [12] | [13] | [14] | [15] | [16] | TIMP1, TIMP1 (gene 7076) | [17]

O=C(O)c1cccnc1
inactive: [1] | [2] | MYC, MYC (gene 4609) | [3] | [4] | [5] | [6] | [7] | [8] | [9] | [10] | [11] | [12] | [13] | [14] | [15] | [16] | TIMP1, TIMP1 (gene 7076) | [17]

CCCCCCC(C=O)=Cc1ccccc1
inactive: [1] | [2] | MYC, MYC (gene 4609) | [3] | [4] | [5] | [6] | [7] | [8] | [9] | [10] | [11] | [12] | [13] | [14] | [15] | [16] | TIMP1, TIMP1 (gene 7076) | [17]
